This is a sample that favours compounds with a hit; in the whole collection about 19% have one here.
TDP1 cell noCPT – qHTS for Inhibitors of human tyrosyl-DNA phosphodiesterase 1 (TDP1): qHTS in cells in absence of CPT; Potency, µM (titrated, usually from 46.2 µM), for inactives: top-dose activity change, negative = growth inhibition, most hits filed as inhibitors; 15% of 420,000 active; DT40 Tdp1-/- hTDP1 cells, no CPT, ATP luminescence, 48 h; also: potency is read from the fitted curve at half-maximal effect; nearly all actives have a fitted effect of over 55% in size
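Growth kinetics read by CellTiter-Glo luminescence after ≥48 hr at 37 °C. Cells: DT40 Tdp1-/- stably carrying human TDP1, 400 per well, compound exposure in the absence of CPT (DMSO vehicle).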
HT1080-NT tox – qHTS for induction of synthetic lethality in tumor cells producing 2HG: qHTS for the HT-1080-NT fibrosarcoma cell line. HT-1080-NT fibrosarcoma viability, CellTiter-Glo ATP luminescence, 48 h. Potency, µM (top dose mostly 46.1 µM), for the others: at the top dose activity, negative = less viability, usual class: cytotoxic. 1.6% of 360,000 active. AID 686970, 2013;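 also: NT is the 2HG producing partner of a matched IDH1 knockdown line; potency is read from the fitted curve at half-maximal effect; 0% = DMSO-treated cells and -100% = media-only wells without cells; nearly all actives have a fitted effect of over 55% in size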
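Read-out is CellTiter-Glo luminescence after 10 minutes at room temperature, following 48 hours' compound treatment of HT-1080-NT cells (750 cells/well, RPMI, 5% FBS, 37 degrees C).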
IL-1B inflam inh – qHTS for Inhibitors of Inflammasome Signaling: IL-1-beta AlphaLISA Primary Screen. activity change, % at 57.5 µM. THP-1 LPS/ATP IL-1B secretion, AlphaLISA, 16 h; hits give low values. 4.7% of 360,000 active; in the data active = activity change below about -50%; inconclusive = mostly about -30% to -49%
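Secreted IL-1B measured by AlphaLISA bead assay after 16 h compound exposure of THP-1 cells; compounds (final up to 57.5 uM) added 1 h before LPS (250 ng/mL) and ATP (1.25 mM) stimulation; lower signal means less secretion.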
HT1080 IDH1KD tx – qHTS for induction of synthetic lethality in tumor cells producing 2HG: qHTS for the HT-1080-IDH1KD cell line; HT-1080 IDH1 knockdown viability, ATP luminescence, 48 h; Potency, µM (top dose mostly 46.1 µM), inactives show at the highest dose activity, negative = toxicity, usual class: cytotoxic; 2% of 360,000 active; AID 686971, 2013;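 also: potency is read from the fitted curve at half-maximal effect; 0% = DMSO wells and -100% = cell-free medium wells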
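After a 2 h attachment period, IDH1KD HT-1080 cells took pin-transferred compound for 48 h at 37 °C; ATP-based luminescence after 10 min room-temperature reagent incubation reported viability.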
DT40 TDP1 CPT – qHTS for Inhibitors of human tyrosyl-DNA phosphodiesterase 1 (TDP1): qHTS in cells in presence of CPT | chicken DT40 Tdp1-/-;hTDP1 cells + 20 nM CPT, ATP luminescence, 48 h | Potency, µM (doses to about 46.2 µM), for the others: at the highest dose activity change, negative = growth inhibition, most hits filed as inhibitors | 12% of 420,000 active | AID 686979, 2013; also: potency is read from the fitted curve at half-maximal effect; nearly all actives have a fitted effect of over 55% in size
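Chicken DT40 Tdp1-/- cells complemented with human TDP1, 400 cells/well, exposed to compounds plus 20 nM camptothecin for at least 48 h at 37 C; viability read as ATP content by CellTiter-Glo luminescence.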
ELG1 repair inh – qHTS screen for small molecules that inhibit ELG1-dependent DNA repair in human embryonic kidney (HEK293T) cells expressing luciferase-tagged ELG1 | HEK293T ELG1-luciferase reporter, luminescence, 16 h; DNA damage induced by 5-fluorouridine | Potency, µM (doses to about 46.1 µM), for the others: top-dose activity change, negative = inhibition, most hits filed as inhibitors | 2.3% of 330,000 active | AID 504467, 2011; also: potency is read from the fitted curve at half-maximal effect; nearly all actives have a fitted effect of over 55% in size
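Luminescence from the luciferase reporter, measured 30 min after ONE-Glo reagent at room temperature, was the read-out. Beforehand, 2,000 cells per well were exposed for 16 hr at 37 °C to 5-fluorouridine together with compound or vehicle.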
* hit, by the source's call; ? = inconclusive; · = no result shown; [ ] = remark or other dose. Unless noted, calls follow the shape of the dose curve; as a rule, active = well fitted curve in the direction sought with a large enough effect; inconclusive = small, poorly fitted or top-dose-only effect, or another doubt; inactive = no such curve, though single readings can be large; an effect the other way counts as inactive or inconclusive. Unless noted, % is scaled to controls: 0 for no effect and ±100 for the full control effect.

SMILES	TDP1 cell noCPT	HT1080-NT tox	IL-1B inflam inh	HT1080 IDH1KD tx	DT40 TDP1 CPT	ELG1 repair inh
COc1cccc(CN2CC(C(=O)NCCc3cn4cccnc4n3)CCC2=O)c1 (stereo unspecified)	-17%	1%	2	5%	-3%	·
CN(CC(=O)Nc1ccccc1Cl)C(=O)COC(=O)c1nc(Cl)c(Cl)c(Cl)c1Cl	?	25%	-67*	-14%	?	?
C[C@H]1CN([C@@H](C)CO)C(=O)CCCn2nncc2CO[C@@H]1CN(C)C(=O)c1ccc2ccn(C)c2c1	-8%	-7%	-22	1%	-17%	·
COCCOC(=O)c1c(C)nc(SCC(=O)Nc2cccc3ccccc23)c(C#N)c1-c1ccco1	29µM*	-12%	122	0%	?	13µM*
CCCCCCC(O)(c1ccccc1)C(CN1CCOCC1)c1ccccc1 (stereo unspecified)	23µM*	-16%	0	0%	18µM*	-12%
Cc1c(CCOC(=O)C23CC4(C)CC(C)(CC(C)(C4)C2)C3)sc[n+]1CC(=O)c1ccccc1	?	?	-192*	?	?	1%
OC(c1cccnc1)c1ccc2c(c1)CN(Cc1cccc3c1OCO3)CCO2 (stereo unspecified)	-19%	·	·	·	0%[9.04 µM]	·
CC(C(=O)NC(N)=O)N1C(=O)NC(c2ccccc2)(c2ccccc2)C1=O (stereo unspecified)	-2%	6%	17	2%	-1%	16%
Cc1ccccc1CC1(CO)CCCN(Cc2ccccc2Cl)C1 (stereo unspecified)	-17%	-21%	16	?	1%	-6%
CCOC(=O)C1CCN(c2nc3c(S(=O)(=O)c4ccccc4)nnn3c3ccc(Cl)cc23)CC1	15µM*	·	·	·	23µM*	·
CC(=O)N1c2ccccc2Sc2ccccc21	-30%	-2%	-14	-3%	-4%	3%
NS(=O)(=O)c1cccc(C(=O)N2CCCc3ccccc32)c1	-21%	-8%	19	-7%	-4%	·
CCOc1ccc(-c2cccc(NC(=O)c3cccs3)c2)nn1	?	-2%	-8	-19%	?	?
CN(c1ccccc1)S(=O)(=O)c1ccc(NC(=O)c2ccc(-c3ccccc3)cc2)cc1	?	?	-7	-9%	21µM*	?
CCOC(=O)C1(C)CCCCCN1C(=O)c1ccc(C(F)(F)F)nc1C (stereo unspecified)	?	-6%	-4	5%	?	·
C#CCOCCOCCOCCNc1nc(N2CCN(C(=O)[C@H]([C@@H](C)CC)n3cc([C@@H](N)CC(C)C)nn3)CC2)nc(N2CCN(C(=O)[C@H](Cc3ccc(O)cc3)n3cc([C@@H](N)CC(C)C)nn3)CC2)n1	-4%	7%	-8	5%	-17%	3%
CSc1ccc(CNC(=O)C(C)n2nc(C)c3c(C)n(-c4ccccc4)nc3c2=O)cc1 (stereo unspecified)	-10%	-16%	5	5%	?	-3%
Cc1onc(-c2ccccc2)c1C(=O)NCc1cccs1	-4%	-9%	13	-4%	-4%	-6%
COc1cccc2sc3ccc(NCCC4CCCN4C)cc3c(=O)c12 (stereo unspecified)	?	-17%	-70*	-10%	?	10%
Cc1coc2c1C(=O)C(=O)c1c-2ccc2c1CCCC2(C)C	1.3µM*	-17%	31	-17%	0.82µM*	?
CC(C(=O)N1CCCC1)N(C)CC(=O)Nc1cccc(F)c1 (stereo unspecified)	-5%	11%	-3	-5%	-1%	?
Cc1ccc(O)c(C(=O)CC(=O)c2cccc(F)c2)c1	2.6µM*	?	0	?	2.3µM*	?
